Compound activity: PubChem BioAssay, several laboratories
PfHsp90 yeast 2 = inhibits growth of yeast expressing Plasmodium falciparum Hsp90; S. cerevisiae expressing PfHsp90, BacTiter-Glo ATP, 48 h; yeast lacking PDR1 and PDR3 efflux regulators; inhibition, % at 9.4 µM; 310,000 tested, 0.32% active; AID 504621;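 active means every replicate shows inhibition above about 80%, whatever the replicate mean, limit read from the data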;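 further: 0% = DMSO neutral controls and 100% = 20 µM radicicol positive controls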
TIM10 inh = inhibits growth of TIM10 yeast strain; S. cerevisiae TIM10 strain growth, BacTiter-Glo luminescence, 24 h; inhibition, % at 10 µM; 330,000 tested, 1.4% active; AID 463195;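 active means inhibition of 40% or more at the single tested concentration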;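 further: wild-type TIM10 isogenic control strain grown at permissive 25 °C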
NLRP3 yeast inh = inhibitors of NALP3 inflammasome in yeast | inhibition, % at 10 µM | Yeast reconstituted NLRP3/ASC/caspase-1, beta-gal luminescence, 24 h | 330,000 tested, 0.39% active | AID 2825;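 active means inhibition of 50% or more; inactive means inhibition below 50%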;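 further: plate controls were induced DMSO wells for no effect and uninduced yeast grown without galactose for full effect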
tim10-1 inh = growth inhibitors of tim10-1 mutant yeast; S. cerevisiae tim10-1 ts strain growth, BacTiter-Glo, 24 h; inhibition, % at 20 µM; 330,000 tested, 2.2% active;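 active means inhibition of at least 40%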;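 further: mutant grown at 25 °C; 0% = DMSO wells with yeast and 100% = wells holding no yeast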
tim23-1 inh = tim23-1 yeast growth inhibition; S. cerevisiae tim23-1 growth, BacTiter-Glo luminescence, 24 h; inhibition, % at 20 µM; 330,000 tested, 1.3% active;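 active means growth inhibition of the mutant yeast at or above 50%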;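 further: temperature-sensitive mutant grown at 25 °C; plate controls were DMSO-treated mutant yeast for no effect and medium wells lacking yeast for full effect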
tim10-1 conf = tim10-1 yeast growth inhibition, confirmed | inhibition, % at 20 µM | shares compounds with tim10-1 inh | 7,400 tested, 56% active | S. cerevisiae tim10-1 ts strain growth, BacTiter-Glo, 24 h;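 active means inhibition of yeast growth at or above a set limit in either of two repeat tests at 20 µM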;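 further: tim10-1 mutant grown at permissive 25 °C to find synthetic lethal compounds; 0% = DMSO yeast wells and 100% = medium wells without yeast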
* marks the source's active call; other numbers are inactive results; / = no result shown. Compounds with a hit are over-represented: about 3.7% of the library has one in this group of screens.

SMILES	PfHsp90 yeast 2	TIM10 inh	NLRP3 yeast inh	tim10-1 inh	tim23-1 inh	tim10-1 conf
CCOc1ccc(C(C)C)cc1S(=O)(=O)n1ccnc1C	-2.1	-11.2	-8.5	41.1*	4.4	5.5
Cc1ccc(C(=O)Oc2cccc(NC(=O)c3ccccc3)c2)cc1C	3.9	10.7	34.0	16.9	31.3	/
COc1cc(C2C3=C(CC(C)(C)CC3=O)OC3=C2C(=O)CC(C)(C)C3)cc([N+](=O)[O-])c1O	-71.0	16.7	-28.3	41.3*	33.4	25.6
CC(C)CN1C(=O)c2ccc(C(=O)Nc3ccc(OCC(=O)O)cc3)cc2C1=O	-0.1	-13.2	7.9	7.1	1.6	/
Cc1nc(CN2CCN(C(=O)NC3(c4ccccc4)CC3)CC2)cs1	21.0	-11.1	6.2	-14.6	7.3	/
Cc1cccc(Cn2ccc(NC(=O)c3cccnc3)n2)c1	16.0	18.9	5.8	-1.9	3.0	/
COc1ccc2c(ccc[n+]2CC(=O)c2ccccc2)c1	22.7	1.0	9.6	15.0	-5.7	/
Nc1ccc(N=Nc2ccc(N)cc2)cc1	18.5	0.8	35.0	2.0	0.2	/
Nc1ccc2c(c1)C(=O)c1ccccc1C2=O	/	1.7	4.0	6.1	-3.5	/
Cc1cccc(NCCC(=O)c2ccc([N+](=O)[O-])cc2)c1C	/	23.0	15.7	40.4*	21.7	37.9*
CC(=O)c1ccc(N2CCN(C(=O)CN3C(=O)NC4(CCCCC4)C3=O)CC2)c(F)c1	8.0	6.6	15.0	-4.9	3.0	/
COc1cccc(NC(=O)C2C3CCC4C(CCC32)C4(Cl)Cl)c1 (stereo unspecified)	-70.7	1.5	0.6	42.0*	11.0	28.6
Cc1ccc(S(=O)(=O)N(C(=O)c2ccncc2)c2ccc(OC(=O)c3ccncc3)c3ccccc23)c(C)c1	2.6	19.4	5.7	48.0*	45.7	32.4*
O=C(COC(=O)c1cccc(S(=O)(=O)N2CCc3ccccc32)c1)NC1CCS(=O)(=O)C1 (stereo unspecified)	-7.3	-0.7	12.2	1.4	-0.9	/
CCCn1c(=O)c(C(=O)NNC(=O)c2ccc(Cl)cc2Cl)c(O)c2ccccc21	25.6	-19.2	44.2	30.1	15.4	/
O=C1Nc2ccc(Br)cc2C1(O)c1ccccc1 (stereo unspecified)	-21.9	0.3	14.9	21.0	11.3	/
CCN(CC)CCn1nc2c3c(cccc3c1=O)-c1ccccc1-2	30.0	-0.6	-30.5	2.8	-30.6	/
COc1cc(C(c2c(C)[nH][nH]c2=O)c2c(C)[nH][nH]c2=O)ccc1OCc1ccc([N+](=O)[O-])cc1	/	26.0	11.7	56.9*	21.2	51.0*
COc1cc(/C=C/c2nc(-c3ccccc3O)n[nH]2)cc(OC)c1OC	-32.6	37.7	-12.3	40.2*	45.3	27.7
FC(F)(F)c1nnc(-c2ccccc2)nc1Oc1ccc(Cl)cc1Cl	-3.6	12.3	8.9	50.8*	44.3	47.3*
Oc1ccc(Cl)cc1CNc1ccccn1	-31.1	-0.2	14.9	1.3	4.1	/
Cc1ccc(S(=O)(=O)Nc2ccsc2C#N)cc1	2.9	12.3	5.9	8.1	21.3	/
COc1ccc(S(=O)(=O)N2CCCCCC2)cc1C(=O)N(C)Cc1cccs1	1.7	-2.9	3.8	11.9	19.7	/
COC(=O)c1ccc(N2CCN(c3ccccc3)CC2)c(N)c1	-18.5	-5.0	13.4	79.6*	-8.3	7.8
CC(C)c1onc(C(=O)NC(C)c2ccccc2)c1[N+](=O)[O-] (stereo unspecified)	4.7	7.1	-1.5	25.6	4.4	/
SMILES	PfHsp90 yeast 2	TIM10 inh	NLRP3 yeast inh	tim10-1 inh	tim23-1 inh	tim10-1 conf
Cc1ccn2cc(C(=O)Nc3nnc(C)s3)nc2c1	-0.8	20.4	11.8	20.2	24.5	/
O=C(N/N=C/c1ccc(F)cc1)c1cc(-c2ccccn2)nc2ccccc12	-4.2	-15.8	-5.1	-9.5	-4.8	/
C=CCn1c(CCn2c3ccccc3c3ccccc32)n[nH]c1=S	-1.1	33.1	11.8	43.4*	29.1	36.5*
CCC(C)NC(=O)[C@@H]1CSC2c3ccccc3C(=O)N21 (stereo partly specified)	5.6	-2.0	14.5	3.5	8.3	/
COCCCNC(=O)c1c(N)n(/N=C/c2ccccn2)c2nc3ccccc3nc12	-7.2	29.5	-2.4	42.0*	8.4	26.8
Cc1ccnc(SCCn2c(N3CCC(C)CC3)nc3c2c(=O)n(C)c(=O)n3C)n1	1.0	30.1	13.2	45.1*	31.8	28.1
O=C(Cc1coc2ccc3ccccc3c12)N1CCN(c2ncccn2)CC1	/	19.7	27.2	42.6*	30.5	24.0
Cc1c(C(=O)c2ccc(N(C)C)cc2)c2ccccn2c1CCC#N	-5.5	20.5	23.1	40.2*	16.1	12.3
CCCCCCc1cc2cc(C(N)=O)c(=N)oc2cc1O	/	15.2	-19.0	42.2*	13.1	17.6
O=C(Nc1cc(Sc2ccccn2)cc([N+](=O)[O-])c1)c1cccc(F)c1	16.2	33.9	9.6	43.9*	48.0	53.5*
C/C(CC(=O)Nc1ccc(N(C)C)cc1)=N\NC(=O)c1ccccn1	18.8	19.6	19.0	49.4*	22.4	32.0*
O=C(NC1CCCc2ccccc21)C1CCN(S(=O)(=O)c2ccccc2)CC1 (stereo unspecified)	-2.0	26.9	4.3	40.1*	23.4	23.9
C=C(C)C(=O)NNc1ccccc1	-43.0	7.6	9.0	41.0*	47.7	37.1*
CC1=[N+](C)c2ccc3ccccc3c2C1(C)C	9.0	16.3	11.0	39.8	21.0	/
Cc1nc2ncnn2c(C)c1CCC(=O)N1CCOCC1	29.9	-1.1	11.3	0.5	0.3	/
Cc1ccnc(NC(=O)c2ccc(C(=O)c3ccccc3)cc2)c1	12.4	-4.4	19.9	8.9	27.2	/
CN(CC1COc2ccccc2O1)C(=S)Nc1ccccc1 (stereo unspecified)	16.0	21.0	23.6	42.2*	35.5	24.8
CCOC(=O)c1cc(C)n(-c2ccc(Cl)cc2)c1C	6.2	13.4	6.8	2.2	10.4	/
CCC(=Nc1ccccc1OC)C1=C(O)CC(c2ccccc2)CC1=O (stereo unspecified)	18.5	11.2	37.7	1.8	22.6	/
O=C(c1cccs1)c1c[nH]cc1-c1ccccc1	/	28.1	22.0	51.6*	29.2	38.2*
Cc1coc(C)c1C(=O)CC1(O)C(=O)N(CCc2ccccc2)c2ccccc21 (stereo unspecified)	/	4.1	15.3	43.9*	27.4	33.5*
Cc1ccccc1SCC(=O)Nc1cc(C(F)(F)F)ccc1N1CCOCC1	-36.5	22.6	10.5	44.1*	34.6	34.4*
Cc1nn(C)c(C)c1NS(=O)(=O)c1ccc(Cl)s1	13.7	3.0	-2.0	-10.5	3.1	/
O=c1c2[nH]c3ccc(F)cc3c2nc2n1CCCS2	15.7	18.3	29.3	40.8*	32.0	22.6
